Bioassay records deposited in PubChem by National Center for Advancing Translational Sciences (NCATS).
The sample as a whole holds a higher share of hits than the screen did.
KDM4E inh – JMJD2E (human) inhibition | B2RXH2 | JMJD2E catalytic domain, FDH-coupled NADH fluorescence (FDH is formaldehyde dehydrogenase) | Potency, µM (highest dose often 57.1 µM), for the others: at the top dose activity change, negative = inhibition, most hits filed as inhibitors | actives 1.6% (n = 230,000) | AID 2147; active means well fitted inhibition curve with a large enough effect, not every such curve was filed as active; inconclusive means small, poorly fitted or top-dose-only effect, or another doubt; inactive means no such curve, though single readings can be large or run the other way;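 further: potency means the concentration at half of the fitted maximal effect; 0% = wells with enzyme and -100% = buffer wells without enzyme; nearly all actives have a fitted effect of over 50% in size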
TDP1 inh – blocks human tyrosyl-DNA phosphodiesterase 1; Q9NUW8; recombinant TDP1, AlphaScreen DNA substrate cleavage; Potency, µM (highest dose often 130 µM), for the others: at the highest dose activity change, negative = inhibition, actives largely listed as inhibitors; actives 0.28% (n = 350,000); AID 485290; further: potency means the concentration at half of the fitted maximal effect; on the % scale 0 is the no-effect control and ±100 the full control effect; nearly all actives have a fitted effect of over 40% in size
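Recombinant E. coli-expressed Tdp1 (1 nM) preincubated with compound 15 min at RT, then 5'-biotin/3'-phosphotyrosine-FITC DNA substrate (15 nM) added for 5 min. AlphaScreen beads (10 ug/ml) added, 10 min RT; tyrosine-FITC cleavage read as signal loss.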
BLM inh – blocks DNA unwinding by human BLM helicase; P54132; recombinant BLM DNA unwinding, fluorescence dequenching; Potency, µM (doses to about 56.1 µM), for inactives: at the highest dose activity change, negative = inhibition, usual class: inhibitors; actives 0.2% (n = 350,000);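 further: potency means the concentration at half of the fitted maximal effect; plate controls were vehicle for no effect and no enzyme for full effect; nearly all actives have a fitted effect of over 35% in size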
GCN5L2 inh-1 – GCN5L2 (KAT2A) acetyltransferase inhibition | GCN5L2 HAT assay, ThioGlo1 CoA-SH fluorescence | AID 504327 | actives 0.21% (n = 390,000) | Potency, µM (titrated, usually from 58.9 µM), without a hit: top-dose activity change, negative = inhibition, most hits filed as inhibitors; further: potency means the concentration at half of the fitted maximal effect; on the % scale 0 is the no-effect control and ±100 the full control effect
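Fluorescence readout, Ex340nm/Em540nm: ThioGlo1 (50uM final) reacts with free CoA thiol released as 20nM GCN5L2 acetylates H3(1-25) peptide (75uM) using acetyl-CoA (70uM). Compound and enzyme sat 15 min beforehand; 20 min room-temperature reaction.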
APEX1 inh – APE1 (human) endonuclease inhibition. P27695. recombinant APE1, TAMRA/BHQ-2 abasic DNA cleavage fluorescence. Potency, µM (doses to about 65.8 µM), for inactives: at the highest dose activity change, negative = inhibition, actives largely listed as inhibitors. actives 0.35% (n = 350,000);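 further: potency means the concentration at half of the fitted maximal effect; plate controls were vehicle for no effect and reference inhibitor for full effect; nearly all actives have a fitted effect of over 55% in size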
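Incision of a quenched TAMRA/BHQ-2 THF abasic-site duplex (50 nM) by 0.75 nM APE1, after 15 min compound preincubation, measured as fluorescence increase over three 60 s reads. Values normalized to buffer, DMSO and NSC13755 control wells.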
RECQ1 helicase – RECQ1 (human) helicase inhibition. P46063. RECQ1 DNA unwinding, red fluorescence kinetic read. Potency, µM (highest dose often 57.3 µM), inactives show top-dose activity, negative = inhibition, hits mostly inhibitors. actives 0.54% (n = 240,000). AID 2549;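 further: potency means the concentration at half of the fitted maximal effect; plate controls were vehicle for no effect and no enzyme for full effect; nearly all actives have a fitted effect of over 30% in size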
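50 nM RECQ1T1 preincubated 15 min with compound in Tris pH 8.0 buffer with MgCl2, DTT, Tween-20 and 2.5 ug/ml poly(dI-dC); started with 200 nM TAMRA/BHQ-2 forked duplex and 2 mM ATP. Unwinding read as fluorescence (525/598 nm), two reads 2 h apart.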
GCN5L2 inh-2 – confirmation of human GCN5L2 histone acetyltransferase inhibitors. shares compounds with GCN5L2 inh-1. GCN5L2 HAT, ThioGlo1 CoA fluorescence, 20 min. Potency, µM, most hits filed as inhibitors. actives 70% (n = 140)
An asterisk follows results filed as active; i = inactive; ? = inconclusive; nt = not tested or not shown; [ ] = dose if it differs, or a comment. Unless noted, the call rests on the fitted dose curve; in most records, active means well fitted curve in the direction sought with a large enough effect; inconclusive means small, poorly fitted or top-dose-only effect, or another doubt; inactive means no such curve, though single readings can be large; an effect the other way counts as inactive or inconclusive.

SMILES	KDM4E inh	TDP1 inh	BLM inh	GCN5L2 inh-1	APEX1 inh	RECQ1 helicase	GCN5L2 inh-2
C=C1C(=O)[C@]23[C@H](O)[C@H]1CC[C@H]2[C@@]12COC3(O)[C@H](O)[C@@H]1C(C)(C)CC[C@@H]2O	nt	-1%	0%	1%	-10%	-3%	nt
O=C(/C=C/c1ccco1)Nc1scc(-c2ccccc2)c1C(=O)O	8%	nt	2%	?	?	?	?
COc1ccc2c(C(=O)NCCCCO)c(-c3ccc(S(C)(=O)=O)cc3)sc2c1	nt	0%	nt	?	-8%	nt	36*
COc1ccc(CN2C=C3C(=O)C(C)(OC(=O)CCc4ccccc4)C(=O)C=C3C=C2c2ccc(C#N)cc2)cc1 (stereo unspecified)	?	10%[12.3 µM]	-4%[12.4 µM]	-14%	-3%[12.4 µM]	-6%	nt
CC1=C(C(=O)Nc2cc(Cl)ccc2C)C2(CCCCC2)OC1=O	nt	6%	-7%	-3%	nt	nt	nt
COCCN(C(=O)COC(=O)c1cc2c(s1)CCC2)c1c(N)n(Cc2ccccc2)c(=O)[nH]c1=O	nt	0%[0.505 µM]	nt	?	0.75µM*	nt	11*
COc1ccc(NC(=O)CSc2nc(-c3ccco3)nc3cc(=O)[nH]n23)cc1	nt	nt	0%	-1%	nt	nt	nt
COc1cc(OC)cc(C(=O)NCc2ccc3c(c2)cc(C)n3C)c1	12%	2%	0%	-4%	-7%	?	nt
CC(=O)Nc1ccc(-c2ccc3nnc(C)n3n2)cc1	?	0%	-4%	-10%	7%	-3%	nt
Cc1cccc(N=C2NC(=O)/C(=C/C=C/c3ccco3)S2)c1C	3%	-2%	?	-9%	?	-6%	nt
CC(C)(C)NS(=O)(=O)c1cccc(-c2nnc(SCc3ccc(C(=O)O)cc3)n2-c2ccccc2)c1	nt	nt	nt	nt	50%	nt	nt
C[n+]1ccccc1/C=C/c1ccc(C#N)cc1	nt	nt	-4%	?	21%	nt	29*
O=c1c2ccccc2sn1-c1cc(S(=O)(=O)N2CCOCC2)ccc1N1CCOCC1	8.9µM*	-1%	3%	1.6µM*	-4%	-14%	4.1*
Cn1c(SCC(=O)c2ccc(-c3ccccc3)cc2)nnc1-c1ccco1	-1%	0%	-2%	28µM*	-6%	-11%	?
O=C(c1ccccc1)N1CCN(c2nc(-c3cccs3)nc3ccccc23)CC1	nt	3%	nt	nt	nt	nt	nt
COc1ccc(CNc2ccnc(-c3ccccc3CN(C)C)n2)c(OC)c1	nt	nt	4%	-9%	?	i	nt
CCSS(=O)(=O)c1cccc2cccnc12	3.2µM*	8%	2%	3.2µM*	3%	-2%	3.6*
Cc1ccccc1NC(=O)C1CCN(S(=O)(=O)c2c(C)noc2/C=C/c2ccco2)CC1	nt	2%	-5%	-3%	nt	nt	nt
Cc1ccc(S(=O)(=O)N2CCN(c3nc(-c4ccncc4)nc4ccccc34)CC2)cc1	nt	-11%	nt	nt	nt	nt	nt
c1nc(NCc2ccoc2)c2cc(-c3ccc4c(c3)OCO4)ccc2n1	nt	4%	nt	nt	nt	nt	nt
O=c1cc(-c2ccc(O)cc2O)oc2ccccc12	?	12%[56.1 µM]	2%	nt	-4%	-5%	nt
O=C(N/N=C/c1ccc(OC(=O)c2ccc([N+](=O)[O-])cc2)cc1)c1cccnc1	nt	0%	-2%	-6%	44%	nt	nt
CC1=NOC(=O)/C1=C\c1ccc(-c2ccccc2Br)o1	-27%	-2%	-21%	13µM*	-7%	-24%	11*
O=C(O)c1cc(-c2ccc(-c3c(-c4ccc5c(c4)OCO5)noc3-c3ccsc3)cc2)nc2ccccc12	nt	nt	-8%	20µM*	23%	nt	16*
CC1=NOC(=O)/C1=C\c1ccc(-c2cccc(Cl)c2)o1	10%	1%	-15%	?	?	?	?
Oc1ccccc1Nc1nc(NCC2CCCO2)c2ccccc2n1 (stereo unspecified)	-4%	5%	-8%	0%	?	-7%	nt
O=c1c2ccccc2sn1-c1cc(S(=O)(=O)N2CCOCC2)ccc1N1CCCC1	14µM*	-6%	-1%	8.9µM*	-2%	-3%	5.8*
